# Source: PubChem BioAssay (National Center for Advancing Translational Sciences (NCATS))
# This excerpt belongs to a sample that is enriched for hits.
# Pf Dd2 growth = blocks in vitro growth of P. falciparum Dd2; AID 1347417; hit rate 4.3% among 120,000; P. falciparum Dd2 growth, SYBR Green, 72 h; Potency, µM (series often up to 28.9 µM), inactives show at the top dose activity, negative = inhibition, usual class: inhibitors; active = well fitted inhibition curve with a large enough effect;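 note: plate controls were DMSO vehicle for no effect and reference drug for full effect; nearly all actives have a fitted effect of over 65% in size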
#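 Readout: SYBR Green fluorescence, 485 nm excitation, 535 nm emission, after ~16 h lysis at 37C. Before that, Dd2-infected red cells (2.5% hematocrit) grew 72 h with compound, 29 uM top final concentration.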
# * = called active by the depositor; i = inactive; [ ] = remark or other dose. Potency is the fitted concentration of half-maximal effect.
SMILES,Pf Dd2 growth
CN1CC(=O)N(C2CCNCC2)Cc2c(NCCc3cccc(F)c3)ncnc21,-17%
O=C(NCCc1nc2ccccc2n1Cc1ccc(Cl)cc1Cl)c1ccco1,11µM*
O=c1ccc(-c2cc(-c3cccc(N4CCOCC4)c3)cn3cncc23)c[nH]1,7.9µM*
COc1ccc(CNC(=O)N2CC(c3nc(CCOCC4CCOCC4)no3)C2)cc1,-15%
O=C(COc1ccccc1)N1C[C@@H]2C[C@H](C1)c1c(NS(=O)(=O)c3ccccc3)ccc(=O)n1C2,-25%
CC(C)CCN1CC2(CCCN(C(=O)c3cc(C(F)(F)F)[nH]n3)C2)CCC1=O (configuration not stated),-17%
CCc1ccc(Oc2c(C(F)(F)F)oc3c(CN4CCN(C)CC4)c(O)ccc3c2=O)cc1,0.28µM*
COC(=O)CNC(=O)N1CCC(N2C(=O)C(OCC3CC3)C23CCCCC3)CC1 (configuration not stated),-17%
Cc1cnc(C(=O)N[C@@H]2CCC[C@@H]2C(=O)N2CCN(c3cccc(Cl)c3)CC2)cn1,i
CN(C)C(=O)c1ccc2c(c1)n(Cc1ccc(F)cc1)c(=O)c1ccnn12,10µM*
O=C(c1cn(C2CNC2)nn1)N1CCCC1,5%
COc1ccccc1CC(=O)N1CCCc2ncc(C(=O)NCCOc3ccccc3)cc21,i
CCN1c2cc(C(=O)N3CCN(c4ccccn4)CC3)ccc2C(=O)N2CCCCC21 (configuration not stated),i
Cn1nccc1C(O)c1cc2n(n1)CCCN(c1nc3ccccc3s1)C2 (configuration not stated),-4%
O=C1CCN(S(=O)(=O)c2ccccc2)CCCN(C(=O)c2ccc3ccccc3n2)CCN1,11µM*
COc1ccccc1CNC(=O)C[C@@H]1CCNC[C@@H]1Cc1cc(CSc2ccccc2)on1,-17%
CN(C)c1nccnc1OC1CCN(C(=O)CCC(=O)c2ccc(F)cc2)C1 (configuration not stated),5.6µM*
COc1ccccc1CC(=O)N[C@@H]1CN(C)C[C@H]1CN(C)C,0%
Cn1cnc(S(=O)(=O)N2CCC(N3C(=O)C4(CCCC4)C3c3ccccc3)CC2)c1 (configuration not stated),-11%
Cn1ccc(NC(=O)C2(C)CCCc3cnc(NCc4ccccc4)nc32)n1 (configuration not stated),i
CSc1ccc(NC(=O)C2CCN(c3ncccn3)CC2)cc1,i
CCO[C@H]1CN(C(=O)CCc2ccc(-c3ccccc3)cc2)C[C@@H]1O,-12%
COc1ccc(CCNC(=O)c2cc[nH]c2C2CCCN(C(C)=O)C2)c(OC)c1 (configuration not stated),-14%
COc1ccc(N(C)C(=O)c2c(C)oc3c2CN(Cc2ccc(F)cc2)CC3)cc1,13µM*
Cc1ncsc1CCC(=O)N1CCC2(CCNCC2)CC1,-6%
SMILES,Pf Dd2 growth
CC(C)(C)OC(=O)N1CCC(c2c(C(=O)N3CCN(c4ncccn4)CC3)cnn2-c2ccc(F)cc2F)CC1,-18%
COC[C@@H]1CN(Cc2c(OC)cccc2OC)C[C@H]1c1ccncc1,4.5µM*
CCCCCn1c(-c2cccc(C)c2)nc2ccccc21,-8%
COc1cc(NC(=O)N[C@H]2CO[C@H]3[C@@H]2OC[C@@H]3Nc2nccc(-c3ccc(N(C)C)cc3)n2)cc(OC)c1,13µM*
CN1CC(=O)N(c2ccccc2)Cc2c1ncnc2N1CCCC1CO (configuration not stated),12%
C=CCS(=O)(=O)NCc1cccnc1N1CCN(c2ccccc2OC)CC1,-3%
CCNC(=O)N1CCCC(c2noc(COc3ccccc3)n2)C1 (configuration not stated),-12%
CCOC(=O)Cn1c(=O)n(CC2CCCO2)c2nc(-c3ccccc3)nc(C(N)=O)c21 (configuration not stated),-15%
Cc1cnc(-c2cccnc2)n1CC1CCNCC1,22%
COCCOCC(=O)N1Cc2ccccc2OC2(CCN(C)CC2)C1,i
Cc1nc2ncccn2c1C(=O)N1CCC(c2nccn2CC(N)=O)CC1,-6%
Cc1nn(C)cc1CN(C)CC1(O)CCCN(Cc2ccc(F)cc2)C1=O (configuration not stated),i
CC(=O)c1ccc(N2CCN(c3ncnc4c3cnn4-c3cc(Cl)ccc3C)CC2)cc1,11µM*
O=C(NCc1cccnc1)c1nc(-c2ccc(Cl)nc2)c2ccccn12,58%
COc1nc2c(cc1CNC(=O)CO)C(=O)N(CCc1ccccn1)C2,i
CC(C)CN1C(=O)c2ccccc2C(C(=O)Nc2nncs2)C12CCCC2 (configuration not stated),13µM*
CCN(C)C(=O)CCc1c(C)nn(-c2ccccc2)c1Oc1ccccc1F,-4%
Fc1ccc(-c2noc([C@@H]3Cc4nc[nH]c4CN3Cc3ccccc3)n2)cc1Cl,i
Cc1ccc(-n2c(C3CCN(C(=O)c4ccco4)CC3)n[nH]c2=O)cc1,-24%
O=C1NCC2(CCN(Cc3cccnc3)CC2)Oc2ccccc21,13%
COCCc1noc(C2Cc3ccccc3N2C(=O)Nc2ccc(C)c(C)c2)n1 (configuration not stated),11%[5.79 µM]
CN(C)C(=O)[C@@H]1CN(Cc2cccnc2)C[C@H]1CO,15%
O=C(Nc1nc2n(n1)C(c1ccc(Cl)cc1)C=C(c1ccccc1)N2)c1ccco1 (configuration not stated),13µM*
COc1ccc(CC(=O)N2CCC(Cc3nc(-c4ccccc4)no3)CC2)cc1Cl,-9%
COCCN1C(=O)CS(=O)(=O)C12CCN(C(=O)c1ccccc1C)CC2,-5%
SMILES,Pf Dd2 growth
Cc1cc(C)n(CCC(=O)N2CCC(Cc3nc(-c4ccccc4)n[nH]3)CC2)n1,i
Cc1ccc(NC(=O)Nc2nnc(N(CC(C)C)CC(C)C)s2)cc1Cl,-10%
COCCNC(=O)CCCN1C(=O)COc2ccc(C(=O)COc3ccc(Cl)c(C)c3)cc21,i
C1CCC(c2noc(COCC3CC3)n2)NC1 (configuration not stated),-4%
COCCOc1ccc2c(n1)CCN(C(=O)C1(c3ccc(OC)cc3)CC1)C2,7.1µM*
O=C(NCc1ccsc1)C1CN(c2cccc(Cl)c2)C(=O)N1 (configuration not stated),2%[44.1 µM]
Cc1ccc(NC(=O)Cn2cc(C(=O)c3ccco3)c3ccccc32)c(C)c1,-19%
CCc1ccc2c(c1)NC(c1ccc(F)cc1)=NC(c1ccncc1)=N2,-13%
CCC1CN(C(=O)c2ccc(NCc3cnn(CC)c3)nc2)CCN1C(C)C (configuration not stated),-6%
CCc1ccccc1NC(=O)Cn1c(SCc2ccc(F)cc2)nc2ccncc21,11%
CSc1nc(NCCOC(C)=O)c(C#N)c(-c2ccc(C(C)(C)C)cc2)n1,10µM*
Clc1ccc(Nc2c(-c3ccccc3Cl)nc3ccc(Cl)cn23)cc1,i
O=C(NCc1ccco1)C1CCN(C(=O)c2ncn3c2COC(c2ccc(F)cc2)C3)CC1 (configuration not stated),-17%
CC(C)(C)OC(=O)N1CC(NCc2ccccn2)C1,-1%[44.1 µM]
NS(=O)(=O)c1ccc(NC(=O)CN2C(=O)COc3ccc(Cl)cc32)cc1,0.71µM*
CC(C)NC(=O)c1nc(-c2ccc(Cl)cc2)c2ccccn12,2%
CCCN(CC1CCOC1)S(=O)(=O)c1cc(F)ccc1F (configuration not stated),-24%
